Article PMC7862700, “An all-to-all approach to the identification of sequence-specific readers for epigenetic DNA modifications on cytosine”

Columns and labels:
Test in all cases: DAPPL (digital affinity profiling via proximity ligation, sequencing); 10 mM Tris-HCl pH 7.5, 50 mM NaCl, 1 mM DTT, 4% glycerol, room temperature, 30 min; GST-TFs on glutathione beads, 16-mer random dsDNA library, 0.1% formaldehyde crosslink after washing; high values mean tight binding
GABPA = target: T1, GABPA (Homo sapiens, UniProt Q06546 1-454); conditions: protein: recombinant; tags: N-terminal GST; dsDNA, one strand shown
T1 sequence: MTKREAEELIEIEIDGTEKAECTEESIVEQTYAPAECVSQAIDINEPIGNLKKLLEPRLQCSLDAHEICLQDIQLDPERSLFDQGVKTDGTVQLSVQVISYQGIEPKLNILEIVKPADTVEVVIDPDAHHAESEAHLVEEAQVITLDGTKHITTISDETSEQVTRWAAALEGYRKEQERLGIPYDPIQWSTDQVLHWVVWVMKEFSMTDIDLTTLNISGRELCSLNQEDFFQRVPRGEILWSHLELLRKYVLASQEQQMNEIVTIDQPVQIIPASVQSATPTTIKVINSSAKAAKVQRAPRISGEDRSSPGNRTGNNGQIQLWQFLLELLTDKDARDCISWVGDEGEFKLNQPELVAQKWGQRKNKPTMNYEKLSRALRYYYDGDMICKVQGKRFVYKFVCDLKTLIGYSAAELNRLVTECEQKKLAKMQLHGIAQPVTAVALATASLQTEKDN
How it was run: (§1)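 In yeast, human transcription factors were expressed with a GST fusion, then pulled down on glutathione beads and given DNA barcodes. Pooled with a tag-only sample, they were exposed to 200 nmole of a 16-mer random double-stranded DNA library (Tris/NaCl/DTT/glycerol buffer, room temperature, 30 min), washed, crosslinked with 0.1% formaldehyde, proximity-ligated using BsaI/T4 ligase for 1 h at 37 °C, PCR-amplified and read on an Illumina NextSeq500. Each hexamer's frequency of reads for a factor, divided by the matching frequency for the tag-only sample, gives the binding signal.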

ELF1 = ELF1 (Homo sapiens, UniProt P32519 1-619); conditions: protein: recombinant; tags: N-terminal GST; dsDNA, one strand shown
How it was run: as §1

SPIB = SPIB (Homo sapiens, UniProt Q01892 1-262); conditions: protein: recombinant; tags: N-terminal GST; dsDNA, one strand shown
How it was run: as §1

HSF1 = HSF1 (Homo sapiens, UniProt Q00613 1-529); conditions: protein: recombinant; tags: N-terminal GST; chain copies: 3; dsDNA, one strand shown
How it was run: as §1

SPIC = target: T2, SPIC (Homo sapiens, UniProt Q8N5J4 1-248); conditions: protein: recombinant; tags: N-terminal GST; dsDNA, one strand shown
T2 sequence: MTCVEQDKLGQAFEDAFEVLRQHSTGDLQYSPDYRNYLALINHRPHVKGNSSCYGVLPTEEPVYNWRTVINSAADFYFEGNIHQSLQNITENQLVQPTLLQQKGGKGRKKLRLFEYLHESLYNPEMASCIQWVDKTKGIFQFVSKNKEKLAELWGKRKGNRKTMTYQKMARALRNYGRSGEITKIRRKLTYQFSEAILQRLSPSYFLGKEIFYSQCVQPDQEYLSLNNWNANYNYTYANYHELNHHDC
How it was run: as §1

ELF4 = ELF4 (Homo sapiens, UniProt Q99607 1-663); conditions: protein: recombinant; tags: N-terminal GST; dsDNA, one strand shown
How it was run: as §1

ELF3 = target: T3, ELF3 (Homo sapiens, UniProt P78545 1-371); conditions: protein: recombinant; tags: N-terminal GST; dsDNA, one strand shown
T3 sequence: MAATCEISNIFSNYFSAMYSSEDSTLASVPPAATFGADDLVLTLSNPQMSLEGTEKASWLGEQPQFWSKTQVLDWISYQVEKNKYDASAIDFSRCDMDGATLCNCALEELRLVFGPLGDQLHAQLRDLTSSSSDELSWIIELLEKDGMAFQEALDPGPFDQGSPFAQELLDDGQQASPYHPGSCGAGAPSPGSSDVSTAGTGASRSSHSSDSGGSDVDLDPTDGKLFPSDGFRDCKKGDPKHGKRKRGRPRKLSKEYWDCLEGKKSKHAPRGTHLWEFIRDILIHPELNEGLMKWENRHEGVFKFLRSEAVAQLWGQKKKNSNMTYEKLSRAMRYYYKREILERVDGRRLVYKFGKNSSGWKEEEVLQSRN
How it was run: as §1

CRX = CRX (Homo sapiens, UniProt O43186 1-299); conditions: protein: recombinant; tags: N-terminal GST; dsDNA, one strand shown
How it was run: as §1

ERF = target: T4, ERF (Homo sapiens, UniProt P50548 1-548); conditions: protein: recombinant; tags: N-terminal GST; dsDNA, one strand shown
T4 sequence: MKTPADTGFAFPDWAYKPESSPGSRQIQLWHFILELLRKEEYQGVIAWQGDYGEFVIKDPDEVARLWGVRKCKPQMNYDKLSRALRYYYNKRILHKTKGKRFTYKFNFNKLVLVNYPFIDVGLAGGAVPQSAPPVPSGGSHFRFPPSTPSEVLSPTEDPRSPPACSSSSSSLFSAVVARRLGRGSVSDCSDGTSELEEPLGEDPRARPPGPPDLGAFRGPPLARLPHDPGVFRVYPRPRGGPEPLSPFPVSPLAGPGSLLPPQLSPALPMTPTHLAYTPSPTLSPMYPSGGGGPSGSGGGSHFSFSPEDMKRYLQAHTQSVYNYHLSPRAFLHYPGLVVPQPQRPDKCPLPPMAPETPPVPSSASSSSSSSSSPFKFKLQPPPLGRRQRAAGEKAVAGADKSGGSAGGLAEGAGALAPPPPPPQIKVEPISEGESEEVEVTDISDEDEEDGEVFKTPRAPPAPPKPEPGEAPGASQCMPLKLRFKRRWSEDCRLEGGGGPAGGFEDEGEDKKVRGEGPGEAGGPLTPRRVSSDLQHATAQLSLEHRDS
How it was run: as §1

ETV3L = target: T5, ETV3L (Homo sapiens, UniProt Q6ZN32 1-361); conditions: protein: recombinant; tags: N-terminal GST; dsDNA, one strand shown
T5 sequence: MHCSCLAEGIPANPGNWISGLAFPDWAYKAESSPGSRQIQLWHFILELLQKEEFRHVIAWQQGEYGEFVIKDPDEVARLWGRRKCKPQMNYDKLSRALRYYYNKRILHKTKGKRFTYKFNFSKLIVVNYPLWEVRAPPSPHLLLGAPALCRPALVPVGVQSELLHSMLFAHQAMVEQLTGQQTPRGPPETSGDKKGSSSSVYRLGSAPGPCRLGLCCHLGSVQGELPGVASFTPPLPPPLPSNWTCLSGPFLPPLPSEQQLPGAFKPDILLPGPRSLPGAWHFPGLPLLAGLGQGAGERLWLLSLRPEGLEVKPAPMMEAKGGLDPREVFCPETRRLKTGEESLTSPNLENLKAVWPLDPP
How it was run: as §1

ETS2 = target: T6, ETS2 (Homo sapiens, UniProt P15036 1-469); conditions: protein: recombinant; tags: N-terminal GST; dsDNA, one strand shown
T6 sequence: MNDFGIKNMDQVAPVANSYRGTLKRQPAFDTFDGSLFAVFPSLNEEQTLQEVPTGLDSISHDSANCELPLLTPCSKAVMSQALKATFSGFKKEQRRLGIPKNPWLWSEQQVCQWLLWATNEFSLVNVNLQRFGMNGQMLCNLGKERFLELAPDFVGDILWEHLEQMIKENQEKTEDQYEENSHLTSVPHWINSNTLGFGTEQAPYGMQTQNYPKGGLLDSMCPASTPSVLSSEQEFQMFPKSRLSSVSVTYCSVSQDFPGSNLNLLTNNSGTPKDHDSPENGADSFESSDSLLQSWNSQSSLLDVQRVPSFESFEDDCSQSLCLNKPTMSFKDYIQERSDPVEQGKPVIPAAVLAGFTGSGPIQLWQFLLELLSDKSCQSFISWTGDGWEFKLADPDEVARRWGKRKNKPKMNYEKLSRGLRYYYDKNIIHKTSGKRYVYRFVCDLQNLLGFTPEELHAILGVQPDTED
How it was run: as §1

SPDEF = target: T7, SPDEF (Homo sapiens, UniProt O95238 1-335); conditions: protein: recombinant; tags: N-terminal GST; dsDNA, one strand shown
T7 sequence: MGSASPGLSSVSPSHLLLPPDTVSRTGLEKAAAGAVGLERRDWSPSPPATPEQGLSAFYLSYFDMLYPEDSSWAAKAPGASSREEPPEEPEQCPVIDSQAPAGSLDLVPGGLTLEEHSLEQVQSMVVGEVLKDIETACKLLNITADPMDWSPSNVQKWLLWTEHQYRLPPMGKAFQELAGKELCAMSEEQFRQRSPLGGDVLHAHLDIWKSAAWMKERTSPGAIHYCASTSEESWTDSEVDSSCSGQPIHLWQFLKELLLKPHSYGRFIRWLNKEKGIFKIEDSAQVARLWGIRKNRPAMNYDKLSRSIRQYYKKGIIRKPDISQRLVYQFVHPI
How it was run: as §1

ETV7 = target: T8, ETV7 (Homo sapiens, UniProt Q9Y603 1-341); conditions: protein: recombinant; tags: N-terminal GST; dsDNA, one strand shown
T8 sequence: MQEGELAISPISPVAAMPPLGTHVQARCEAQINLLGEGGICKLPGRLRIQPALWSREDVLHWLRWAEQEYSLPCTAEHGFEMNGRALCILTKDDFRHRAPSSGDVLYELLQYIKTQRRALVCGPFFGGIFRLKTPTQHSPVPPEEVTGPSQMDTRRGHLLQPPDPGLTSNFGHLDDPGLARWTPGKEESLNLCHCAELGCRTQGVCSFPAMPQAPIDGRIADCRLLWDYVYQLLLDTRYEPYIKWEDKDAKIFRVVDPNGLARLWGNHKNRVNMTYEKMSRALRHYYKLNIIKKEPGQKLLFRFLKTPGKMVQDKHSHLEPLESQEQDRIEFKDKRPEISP
How it was run: as §1

ETV3 = target: T9, ETV3 (Homo sapiens, UniProt P41162-2 1-143); conditions: protein: recombinant; tags: N-terminal GST; dsDNA, one strand shown
T9 sequence: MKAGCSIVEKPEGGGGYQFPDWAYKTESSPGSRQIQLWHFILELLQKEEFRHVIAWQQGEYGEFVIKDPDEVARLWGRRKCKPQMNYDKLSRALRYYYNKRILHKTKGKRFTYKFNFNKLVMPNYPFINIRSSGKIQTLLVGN
How it was run: as §1

ETV6 = ETV6 (Homo sapiens, UniProt P41212 1-452); conditions: protein: recombinant; tags: N-terminal GST; dsDNA, one strand shown
How it was run: as §1

Chain of ELF4 (Q99607 whole entry): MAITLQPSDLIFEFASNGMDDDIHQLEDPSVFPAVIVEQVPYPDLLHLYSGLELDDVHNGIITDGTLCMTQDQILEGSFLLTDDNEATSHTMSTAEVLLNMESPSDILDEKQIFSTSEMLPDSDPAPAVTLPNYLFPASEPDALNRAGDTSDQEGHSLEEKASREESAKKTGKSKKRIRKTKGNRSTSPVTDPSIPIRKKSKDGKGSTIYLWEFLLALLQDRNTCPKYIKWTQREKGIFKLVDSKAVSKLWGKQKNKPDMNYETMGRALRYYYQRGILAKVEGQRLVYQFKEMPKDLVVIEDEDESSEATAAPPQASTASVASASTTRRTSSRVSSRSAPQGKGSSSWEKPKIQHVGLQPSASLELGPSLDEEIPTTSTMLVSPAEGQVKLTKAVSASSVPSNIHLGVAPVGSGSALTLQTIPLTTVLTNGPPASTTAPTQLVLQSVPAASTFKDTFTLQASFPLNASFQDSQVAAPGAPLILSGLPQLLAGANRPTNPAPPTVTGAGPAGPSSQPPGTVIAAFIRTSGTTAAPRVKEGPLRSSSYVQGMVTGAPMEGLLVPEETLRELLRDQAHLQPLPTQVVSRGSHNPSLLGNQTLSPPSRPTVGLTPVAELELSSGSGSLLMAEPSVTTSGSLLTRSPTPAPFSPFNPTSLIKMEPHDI
Chain of ETV6 (P41212 whole entry): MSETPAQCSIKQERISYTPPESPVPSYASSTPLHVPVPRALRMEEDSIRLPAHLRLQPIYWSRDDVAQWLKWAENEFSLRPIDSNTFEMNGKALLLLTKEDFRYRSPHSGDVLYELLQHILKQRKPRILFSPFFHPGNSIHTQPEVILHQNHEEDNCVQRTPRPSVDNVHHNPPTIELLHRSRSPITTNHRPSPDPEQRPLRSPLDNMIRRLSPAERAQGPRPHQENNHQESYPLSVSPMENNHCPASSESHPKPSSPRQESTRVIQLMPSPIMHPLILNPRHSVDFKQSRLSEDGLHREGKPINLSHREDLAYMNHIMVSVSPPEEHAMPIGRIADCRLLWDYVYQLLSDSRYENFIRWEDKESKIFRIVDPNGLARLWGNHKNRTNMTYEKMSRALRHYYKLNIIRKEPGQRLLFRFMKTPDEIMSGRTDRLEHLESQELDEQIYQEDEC
Chain of ELF1 (P32519 whole entry): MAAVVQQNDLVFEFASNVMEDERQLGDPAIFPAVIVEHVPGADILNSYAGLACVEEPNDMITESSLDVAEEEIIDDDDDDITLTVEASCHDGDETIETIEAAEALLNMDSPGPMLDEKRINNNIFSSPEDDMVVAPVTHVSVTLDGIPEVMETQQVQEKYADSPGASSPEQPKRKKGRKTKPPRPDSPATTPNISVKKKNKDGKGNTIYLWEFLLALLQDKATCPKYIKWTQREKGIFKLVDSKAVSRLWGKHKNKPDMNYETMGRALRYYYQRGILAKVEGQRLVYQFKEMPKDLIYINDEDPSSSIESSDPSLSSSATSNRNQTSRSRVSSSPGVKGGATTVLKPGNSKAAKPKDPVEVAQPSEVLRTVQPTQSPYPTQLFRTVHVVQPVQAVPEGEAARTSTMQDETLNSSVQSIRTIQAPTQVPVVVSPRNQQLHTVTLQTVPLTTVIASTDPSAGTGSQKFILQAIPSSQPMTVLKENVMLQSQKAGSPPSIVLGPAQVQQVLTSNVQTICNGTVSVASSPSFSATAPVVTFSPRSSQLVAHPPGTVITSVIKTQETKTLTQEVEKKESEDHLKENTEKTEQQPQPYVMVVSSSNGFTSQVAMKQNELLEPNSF
Chain of SPIB (Q01892 whole entry): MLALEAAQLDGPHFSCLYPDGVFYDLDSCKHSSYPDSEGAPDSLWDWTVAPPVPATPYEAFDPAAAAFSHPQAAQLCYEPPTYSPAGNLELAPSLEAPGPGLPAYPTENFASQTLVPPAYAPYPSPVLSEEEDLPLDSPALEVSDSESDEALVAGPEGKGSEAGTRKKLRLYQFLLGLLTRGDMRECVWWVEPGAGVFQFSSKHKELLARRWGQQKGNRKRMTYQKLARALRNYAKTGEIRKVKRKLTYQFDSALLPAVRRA
Chain of CRX (O43186 whole entry): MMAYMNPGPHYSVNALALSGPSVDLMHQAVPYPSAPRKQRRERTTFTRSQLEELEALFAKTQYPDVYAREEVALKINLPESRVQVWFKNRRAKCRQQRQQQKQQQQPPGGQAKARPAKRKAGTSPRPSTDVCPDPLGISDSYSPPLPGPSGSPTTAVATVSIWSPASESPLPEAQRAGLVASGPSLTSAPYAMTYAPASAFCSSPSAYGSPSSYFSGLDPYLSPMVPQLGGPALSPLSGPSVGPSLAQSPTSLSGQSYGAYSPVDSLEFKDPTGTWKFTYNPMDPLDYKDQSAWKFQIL
Chain of HSF1 (Q00613 whole entry): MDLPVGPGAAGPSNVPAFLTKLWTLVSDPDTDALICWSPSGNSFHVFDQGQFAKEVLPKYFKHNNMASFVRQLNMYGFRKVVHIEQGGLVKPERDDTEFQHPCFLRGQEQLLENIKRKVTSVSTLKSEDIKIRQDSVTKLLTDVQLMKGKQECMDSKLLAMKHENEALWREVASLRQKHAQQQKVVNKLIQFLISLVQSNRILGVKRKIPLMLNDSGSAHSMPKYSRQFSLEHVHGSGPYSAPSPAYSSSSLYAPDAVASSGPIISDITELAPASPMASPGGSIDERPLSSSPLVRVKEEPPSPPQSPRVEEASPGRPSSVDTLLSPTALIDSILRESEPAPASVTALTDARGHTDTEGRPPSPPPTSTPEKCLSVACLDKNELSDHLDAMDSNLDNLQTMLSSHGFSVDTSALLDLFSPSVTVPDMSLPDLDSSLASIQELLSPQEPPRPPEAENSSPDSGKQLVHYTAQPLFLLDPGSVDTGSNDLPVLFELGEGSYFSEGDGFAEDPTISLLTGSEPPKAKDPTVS

GCTTAA
binding signal (GABPA): 1.14 fold enrichment (6-mer frequency, TF over GST control) | binding signal (ELF1): 1.11 fold enrichment (6-mer frequency, TF over GST control) | binding signal (SPIB): 1.09 fold enrichment (6-mer frequency, TF over GST control) | binding signal (HSF1): 1.86 fold enrichment (6-mer frequency, TF over GST control) | binding signal (SPIC): 1 fold enrichment (6-mer frequency, TF over GST control) | binding signal (ELF4): 1.02 fold enrichment (6-mer frequency, TF over GST control) | binding signal (ELF3): 1.02 fold enrichment (6-mer frequency, TF over GST control) | binding signal (CRX): 3.04 fold enrichment (6-mer frequency, TF over GST control) | binding signal (ERF): 1.03 fold enrichment (6-mer frequency, TF over GST control) | binding signal (ETV3L): 1.05 fold enrichment (6-mer frequency, TF over GST control) | binding signal (ETS2): 1.08 fold enrichment (6-mer frequency, TF over GST control) | binding signal (SPDEF): 1.06 fold enrichment (6-mer frequency, TF over GST control) | binding signal (ETV7): 1.06 fold enrichment (6-mer frequency, TF over GST control) | binding signal (ETV3): 1.13 fold enrichment (6-mer frequency, TF over GST control) | binding signal (ETV6): 1.05 fold enrichment (6-mer frequency, TF over GST control)
